ChEMBL document CHEMBL1961873, “Compounds: GSK PKIS; Assays: Nanosyn kinase panel” (2012)

Tests used:
[1] = molecular target: Tyrosine-protein kinase SYK (Homo sapiens) (UniProt P43405); details: at 1 µM
[2] = molecular target: T1, Tyrosine-protein kinase Tec (Homo sapiens) (UniProt P42680); details: at 0.1 µM
T1 sequence (whole entry): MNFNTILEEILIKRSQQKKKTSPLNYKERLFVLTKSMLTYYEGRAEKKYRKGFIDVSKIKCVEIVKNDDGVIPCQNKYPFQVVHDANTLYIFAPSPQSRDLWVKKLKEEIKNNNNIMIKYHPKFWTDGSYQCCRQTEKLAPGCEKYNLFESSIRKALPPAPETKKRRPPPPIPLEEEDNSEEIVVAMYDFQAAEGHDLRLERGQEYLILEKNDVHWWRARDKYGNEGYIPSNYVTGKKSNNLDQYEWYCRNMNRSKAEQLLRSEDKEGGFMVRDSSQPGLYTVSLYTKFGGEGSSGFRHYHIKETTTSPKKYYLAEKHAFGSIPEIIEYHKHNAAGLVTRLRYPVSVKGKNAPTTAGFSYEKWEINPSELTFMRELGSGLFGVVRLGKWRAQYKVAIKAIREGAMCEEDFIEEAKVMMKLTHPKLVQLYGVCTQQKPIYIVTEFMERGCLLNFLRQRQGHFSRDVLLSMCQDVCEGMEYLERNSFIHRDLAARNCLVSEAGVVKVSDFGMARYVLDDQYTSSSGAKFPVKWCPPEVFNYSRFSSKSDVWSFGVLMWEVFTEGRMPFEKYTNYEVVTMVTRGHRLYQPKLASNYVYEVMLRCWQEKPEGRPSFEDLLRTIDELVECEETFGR

[3] = molecular target: T1, Tyrosine-protein kinase Tec (Homo sapiens); details: at 1 µM
[4] = molecular target: Angiopoietin-1 receptor (Homo sapiens) (UniProt Q02763); details: at 0.1 µM
[5] = molecular target: Angiopoietin-1 receptor (Homo sapiens) (UniProt Q02763); details: at 1 µM
[6] = molecular target: T2, Non-receptor tyrosine-protein kinase TNK1 (Homo sapiens) (UniProt Q13470); details: at 0.1 µM
T2 sequence (whole entry): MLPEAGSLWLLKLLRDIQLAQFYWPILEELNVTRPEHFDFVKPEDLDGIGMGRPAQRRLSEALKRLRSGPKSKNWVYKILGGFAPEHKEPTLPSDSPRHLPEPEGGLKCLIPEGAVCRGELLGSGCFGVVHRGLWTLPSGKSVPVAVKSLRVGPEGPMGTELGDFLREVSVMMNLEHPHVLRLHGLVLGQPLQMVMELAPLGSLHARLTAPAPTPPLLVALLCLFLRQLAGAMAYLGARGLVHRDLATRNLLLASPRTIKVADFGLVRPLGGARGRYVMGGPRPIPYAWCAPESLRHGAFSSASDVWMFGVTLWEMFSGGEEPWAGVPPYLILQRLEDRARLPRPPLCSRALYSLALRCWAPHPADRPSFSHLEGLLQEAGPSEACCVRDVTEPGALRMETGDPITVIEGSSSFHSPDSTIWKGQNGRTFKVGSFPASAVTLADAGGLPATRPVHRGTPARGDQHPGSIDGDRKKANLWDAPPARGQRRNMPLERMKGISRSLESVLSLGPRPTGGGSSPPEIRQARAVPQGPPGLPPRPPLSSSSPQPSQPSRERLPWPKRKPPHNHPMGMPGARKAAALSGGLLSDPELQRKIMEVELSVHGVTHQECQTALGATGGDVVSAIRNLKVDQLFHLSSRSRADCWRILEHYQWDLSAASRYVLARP

[7] = molecular target: T2, Non-receptor tyrosine-protein kinase TNK1 (Homo sapiens); details: at 1 µM
[8] = molecular target: Activated CDC42 kinase 1 (Homo sapiens) (UniProt Q07912); details: at 0.1 µM
[9] = molecular target: Activated CDC42 kinase 1 (Homo sapiens) (UniProt Q07912); details: at 1 µM
[10] = molecular target: High affinity nerve growth factor receptor (Homo sapiens) (UniProt P04629); details: at 0.1 µM
[11] = molecular target: High affinity nerve growth factor receptor (Homo sapiens) (UniProt P04629); details: at 1 µM
[12] = molecular target: BDNF/NT-3 growth factors receptor (Homo sapiens) (UniProt Q16620); details: at 0.1 µM
[13] = molecular target: BDNF/NT-3 growth factors receptor (Homo sapiens) (UniProt Q16620); details: at 1 µM
[14] = molecular target: NT-3 growth factor receptor (Homo sapiens) (UniProt Q16288); details: at 0.1 µM
[15] = molecular target: NT-3 growth factor receptor (Homo sapiens) (UniProt Q16288); details: at 1 µM
[16] = molecular target: T3, Tyrosine-protein kinase TXK (Homo sapiens) (UniProt P42681); details: at 0.1 µM
T3 sequence (whole entry): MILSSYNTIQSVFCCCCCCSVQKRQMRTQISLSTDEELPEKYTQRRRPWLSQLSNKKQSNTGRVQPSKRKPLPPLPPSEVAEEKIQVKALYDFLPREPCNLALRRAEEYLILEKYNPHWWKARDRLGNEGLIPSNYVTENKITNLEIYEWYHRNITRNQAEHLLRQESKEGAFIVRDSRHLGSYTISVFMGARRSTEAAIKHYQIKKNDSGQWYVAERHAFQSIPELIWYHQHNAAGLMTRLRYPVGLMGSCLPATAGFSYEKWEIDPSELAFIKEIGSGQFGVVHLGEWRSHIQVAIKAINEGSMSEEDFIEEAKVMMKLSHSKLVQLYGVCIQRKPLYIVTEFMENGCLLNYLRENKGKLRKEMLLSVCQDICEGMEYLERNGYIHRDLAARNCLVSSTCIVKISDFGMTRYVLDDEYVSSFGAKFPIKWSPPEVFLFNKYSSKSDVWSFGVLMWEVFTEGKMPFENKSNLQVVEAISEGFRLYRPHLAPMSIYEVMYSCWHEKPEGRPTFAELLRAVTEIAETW

[17] = molecular target: T3, Tyrosine-protein kinase TXK (Homo sapiens); details: at 1 µM
[18] = molecular target: Non-receptor tyrosine-protein kinase TYK2 (Homo sapiens) (UniProt P29597); details: at 0.1 µM;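 also: each value is a mean of the inhibition readings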
[19] = molecular target: T4, Dual specificity protein kinase TTK (Homo sapiens) (UniProt P33981); details: at 1 µM;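 also: reported figures are mean TTK inhibition at 1 µM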
T4 sequence (whole entry): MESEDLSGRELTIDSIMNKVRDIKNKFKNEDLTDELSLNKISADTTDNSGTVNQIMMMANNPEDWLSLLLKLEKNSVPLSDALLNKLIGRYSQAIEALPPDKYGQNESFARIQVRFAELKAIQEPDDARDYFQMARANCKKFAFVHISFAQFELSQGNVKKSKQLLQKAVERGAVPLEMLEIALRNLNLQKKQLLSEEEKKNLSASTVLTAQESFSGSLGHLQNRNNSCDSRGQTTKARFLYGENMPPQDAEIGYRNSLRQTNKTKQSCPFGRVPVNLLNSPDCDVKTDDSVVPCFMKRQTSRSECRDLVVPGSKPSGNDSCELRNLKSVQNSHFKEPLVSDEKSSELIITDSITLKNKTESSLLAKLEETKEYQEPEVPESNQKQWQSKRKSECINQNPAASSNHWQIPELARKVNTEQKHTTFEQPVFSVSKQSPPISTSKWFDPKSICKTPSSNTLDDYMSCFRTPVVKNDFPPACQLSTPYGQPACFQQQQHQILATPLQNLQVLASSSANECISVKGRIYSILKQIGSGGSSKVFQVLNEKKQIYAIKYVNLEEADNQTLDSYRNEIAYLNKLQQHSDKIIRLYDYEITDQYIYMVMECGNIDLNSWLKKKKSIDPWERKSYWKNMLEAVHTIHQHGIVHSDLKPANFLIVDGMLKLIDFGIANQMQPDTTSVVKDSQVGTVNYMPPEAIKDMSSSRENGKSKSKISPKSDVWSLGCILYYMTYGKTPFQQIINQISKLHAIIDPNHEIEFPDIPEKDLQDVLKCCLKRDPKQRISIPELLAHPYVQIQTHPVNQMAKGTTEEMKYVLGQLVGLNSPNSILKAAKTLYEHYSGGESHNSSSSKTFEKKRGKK

[20] = molecular target: T5, Aurora kinase A (Homo sapiens) (UniProt O14965); details: at 0.1 µM;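 also: each reported value is a mean percent inhibition of Aurora-A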
T5 sequence (whole entry): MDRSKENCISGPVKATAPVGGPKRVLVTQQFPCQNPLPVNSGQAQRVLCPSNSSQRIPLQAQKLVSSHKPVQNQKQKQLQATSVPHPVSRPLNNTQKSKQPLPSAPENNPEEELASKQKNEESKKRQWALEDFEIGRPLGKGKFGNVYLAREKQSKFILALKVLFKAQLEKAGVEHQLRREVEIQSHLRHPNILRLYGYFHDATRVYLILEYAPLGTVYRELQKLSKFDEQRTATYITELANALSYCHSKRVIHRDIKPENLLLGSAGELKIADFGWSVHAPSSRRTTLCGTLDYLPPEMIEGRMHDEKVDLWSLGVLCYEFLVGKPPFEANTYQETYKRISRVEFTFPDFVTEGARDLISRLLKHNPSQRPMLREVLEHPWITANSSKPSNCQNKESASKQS

Sequence of NT-3 growth factor receptor (Homo sapiens) (Q16288 32-839 limits assumed): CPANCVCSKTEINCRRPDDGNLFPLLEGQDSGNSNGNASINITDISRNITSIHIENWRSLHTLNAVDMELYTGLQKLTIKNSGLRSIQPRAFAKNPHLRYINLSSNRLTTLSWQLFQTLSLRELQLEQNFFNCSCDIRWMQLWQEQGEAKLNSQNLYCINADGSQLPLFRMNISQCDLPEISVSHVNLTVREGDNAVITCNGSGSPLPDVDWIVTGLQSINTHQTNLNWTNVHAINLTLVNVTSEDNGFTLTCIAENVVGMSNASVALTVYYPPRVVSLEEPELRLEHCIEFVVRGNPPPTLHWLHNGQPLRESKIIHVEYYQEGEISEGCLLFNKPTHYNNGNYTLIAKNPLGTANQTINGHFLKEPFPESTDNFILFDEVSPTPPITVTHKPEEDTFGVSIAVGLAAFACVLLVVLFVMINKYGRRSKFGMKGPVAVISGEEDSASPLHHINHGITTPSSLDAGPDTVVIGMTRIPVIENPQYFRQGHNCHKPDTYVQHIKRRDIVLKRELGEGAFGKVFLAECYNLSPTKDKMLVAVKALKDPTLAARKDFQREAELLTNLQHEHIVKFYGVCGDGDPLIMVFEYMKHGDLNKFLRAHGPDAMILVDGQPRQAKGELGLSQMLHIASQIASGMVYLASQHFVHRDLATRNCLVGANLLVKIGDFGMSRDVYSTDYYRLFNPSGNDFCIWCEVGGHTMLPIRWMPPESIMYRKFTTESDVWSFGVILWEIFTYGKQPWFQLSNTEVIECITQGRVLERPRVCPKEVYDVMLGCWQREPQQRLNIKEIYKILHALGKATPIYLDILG
Sequence of Non-receptor tyrosine-protein kinase TYK2 (Homo sapiens) (P29597 whole entry): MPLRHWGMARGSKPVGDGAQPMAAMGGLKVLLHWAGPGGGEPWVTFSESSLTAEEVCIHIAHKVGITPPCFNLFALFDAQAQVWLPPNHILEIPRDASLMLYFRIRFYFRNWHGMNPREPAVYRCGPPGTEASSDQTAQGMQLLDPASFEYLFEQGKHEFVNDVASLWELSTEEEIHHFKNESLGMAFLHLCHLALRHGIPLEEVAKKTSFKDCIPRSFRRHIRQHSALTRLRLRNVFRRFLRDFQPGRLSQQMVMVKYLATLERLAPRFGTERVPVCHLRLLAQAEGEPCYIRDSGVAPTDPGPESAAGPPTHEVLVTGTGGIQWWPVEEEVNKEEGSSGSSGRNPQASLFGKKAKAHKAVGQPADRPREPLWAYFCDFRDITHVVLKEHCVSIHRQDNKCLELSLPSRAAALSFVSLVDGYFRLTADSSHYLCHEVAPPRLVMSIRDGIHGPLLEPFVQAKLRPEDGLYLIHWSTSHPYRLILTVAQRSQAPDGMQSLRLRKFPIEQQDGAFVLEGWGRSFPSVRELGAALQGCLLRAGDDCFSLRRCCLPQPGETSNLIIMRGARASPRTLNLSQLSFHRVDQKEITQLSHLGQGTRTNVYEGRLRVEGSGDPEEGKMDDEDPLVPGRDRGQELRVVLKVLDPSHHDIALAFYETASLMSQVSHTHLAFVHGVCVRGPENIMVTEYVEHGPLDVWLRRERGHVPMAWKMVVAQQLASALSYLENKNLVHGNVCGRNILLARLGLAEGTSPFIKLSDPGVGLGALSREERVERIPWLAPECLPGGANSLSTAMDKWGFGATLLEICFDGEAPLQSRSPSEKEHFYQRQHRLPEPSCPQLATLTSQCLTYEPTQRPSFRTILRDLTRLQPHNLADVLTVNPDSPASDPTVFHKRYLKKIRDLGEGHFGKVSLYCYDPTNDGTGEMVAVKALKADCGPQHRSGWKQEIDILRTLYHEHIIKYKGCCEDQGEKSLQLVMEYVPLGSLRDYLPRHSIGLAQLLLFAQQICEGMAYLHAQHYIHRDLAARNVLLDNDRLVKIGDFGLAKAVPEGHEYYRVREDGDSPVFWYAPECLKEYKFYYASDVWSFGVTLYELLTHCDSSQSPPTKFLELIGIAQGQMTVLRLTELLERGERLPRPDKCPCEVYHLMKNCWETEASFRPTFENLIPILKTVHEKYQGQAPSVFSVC
Sequence of Angiopoietin-1 receptor (Homo sapiens) (Q02763 whole entry): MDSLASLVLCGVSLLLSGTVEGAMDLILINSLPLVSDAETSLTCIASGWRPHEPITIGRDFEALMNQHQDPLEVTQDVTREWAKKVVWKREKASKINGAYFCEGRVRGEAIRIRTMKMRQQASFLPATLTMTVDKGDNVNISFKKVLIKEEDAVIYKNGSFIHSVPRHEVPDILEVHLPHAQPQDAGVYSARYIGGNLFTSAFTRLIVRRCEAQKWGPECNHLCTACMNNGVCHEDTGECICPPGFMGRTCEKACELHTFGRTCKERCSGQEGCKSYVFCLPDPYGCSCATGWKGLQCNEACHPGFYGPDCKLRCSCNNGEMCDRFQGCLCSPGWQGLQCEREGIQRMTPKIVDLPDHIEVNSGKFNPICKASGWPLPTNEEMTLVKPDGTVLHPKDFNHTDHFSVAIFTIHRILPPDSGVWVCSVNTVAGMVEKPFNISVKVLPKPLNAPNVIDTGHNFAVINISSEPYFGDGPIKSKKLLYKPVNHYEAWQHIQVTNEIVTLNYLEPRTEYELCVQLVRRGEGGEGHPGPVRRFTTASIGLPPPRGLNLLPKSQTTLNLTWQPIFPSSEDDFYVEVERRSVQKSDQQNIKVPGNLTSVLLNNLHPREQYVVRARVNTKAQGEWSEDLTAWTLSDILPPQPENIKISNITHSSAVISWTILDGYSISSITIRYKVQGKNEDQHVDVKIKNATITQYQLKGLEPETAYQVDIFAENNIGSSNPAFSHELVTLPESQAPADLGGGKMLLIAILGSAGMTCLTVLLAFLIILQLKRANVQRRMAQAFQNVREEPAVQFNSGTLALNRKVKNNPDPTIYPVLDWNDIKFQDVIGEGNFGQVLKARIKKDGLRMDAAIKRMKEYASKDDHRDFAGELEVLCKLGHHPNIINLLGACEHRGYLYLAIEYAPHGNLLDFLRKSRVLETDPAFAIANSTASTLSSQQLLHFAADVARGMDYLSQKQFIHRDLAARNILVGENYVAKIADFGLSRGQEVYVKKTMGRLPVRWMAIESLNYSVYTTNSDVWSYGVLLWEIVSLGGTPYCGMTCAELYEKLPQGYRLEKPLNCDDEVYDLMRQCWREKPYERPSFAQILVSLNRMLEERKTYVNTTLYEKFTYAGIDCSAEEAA
Sequence of High affinity nerve growth factor receptor (Homo sapiens) (P04629 33-796 limits assumed): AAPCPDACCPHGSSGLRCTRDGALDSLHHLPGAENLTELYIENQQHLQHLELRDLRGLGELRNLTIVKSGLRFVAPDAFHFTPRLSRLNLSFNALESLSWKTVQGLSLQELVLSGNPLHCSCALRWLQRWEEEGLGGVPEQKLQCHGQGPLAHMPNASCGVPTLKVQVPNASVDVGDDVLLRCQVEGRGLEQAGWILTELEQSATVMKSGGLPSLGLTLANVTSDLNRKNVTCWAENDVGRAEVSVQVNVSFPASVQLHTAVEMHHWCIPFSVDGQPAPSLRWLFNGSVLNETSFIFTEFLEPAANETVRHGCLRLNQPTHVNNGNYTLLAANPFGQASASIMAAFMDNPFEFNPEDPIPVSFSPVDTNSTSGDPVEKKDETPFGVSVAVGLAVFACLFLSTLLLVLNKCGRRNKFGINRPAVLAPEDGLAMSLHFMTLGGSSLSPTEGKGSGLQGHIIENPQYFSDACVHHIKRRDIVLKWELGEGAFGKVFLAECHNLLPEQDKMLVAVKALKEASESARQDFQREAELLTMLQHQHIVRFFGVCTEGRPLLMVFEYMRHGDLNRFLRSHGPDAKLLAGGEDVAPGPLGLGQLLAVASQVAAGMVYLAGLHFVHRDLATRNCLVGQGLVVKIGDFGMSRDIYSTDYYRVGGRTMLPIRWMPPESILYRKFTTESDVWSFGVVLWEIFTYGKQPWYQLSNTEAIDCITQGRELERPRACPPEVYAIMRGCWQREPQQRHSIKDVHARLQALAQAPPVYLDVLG
Sequence of BDNF/NT-3 growth factors receptor (Homo sapiens) (Q16620 32-822 limits assumed): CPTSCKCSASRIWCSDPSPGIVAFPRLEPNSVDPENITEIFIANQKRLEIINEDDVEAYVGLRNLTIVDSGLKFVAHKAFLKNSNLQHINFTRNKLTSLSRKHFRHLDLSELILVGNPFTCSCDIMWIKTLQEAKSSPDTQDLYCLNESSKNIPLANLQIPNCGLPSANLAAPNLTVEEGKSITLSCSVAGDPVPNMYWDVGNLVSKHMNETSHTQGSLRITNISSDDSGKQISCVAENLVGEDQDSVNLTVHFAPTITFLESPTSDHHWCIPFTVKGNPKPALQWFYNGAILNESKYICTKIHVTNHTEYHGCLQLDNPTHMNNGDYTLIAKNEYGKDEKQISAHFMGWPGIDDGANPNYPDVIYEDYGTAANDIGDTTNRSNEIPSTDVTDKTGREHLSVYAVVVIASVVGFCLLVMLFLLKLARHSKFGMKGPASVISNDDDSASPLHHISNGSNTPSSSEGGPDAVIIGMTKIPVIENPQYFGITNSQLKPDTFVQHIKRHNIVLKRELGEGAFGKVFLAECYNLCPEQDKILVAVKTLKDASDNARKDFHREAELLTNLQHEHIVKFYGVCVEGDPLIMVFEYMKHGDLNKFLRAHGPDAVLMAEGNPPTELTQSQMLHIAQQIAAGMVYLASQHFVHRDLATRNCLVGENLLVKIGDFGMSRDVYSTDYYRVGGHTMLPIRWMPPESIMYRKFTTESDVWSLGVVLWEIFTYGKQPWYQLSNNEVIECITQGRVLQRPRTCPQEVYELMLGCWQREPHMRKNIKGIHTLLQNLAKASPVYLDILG

SMILES | inhibition [1] [%] | inhibition [2] [%] | inhibition [3] [%] | inhibition [4] [%] | inhibition [5] [%] | inhibition [6] [%] | inhibition [7] [%] | inhibition [8] [%] | inhibition [9] [%] | inhibition [10] [%] | inhibition [11] [%] | inhibition [12] [%] | inhibition [13] [%] | inhibition [14] [%] | inhibition [15] [%] | inhibition [16] [%] | inhibition [17] [%] | inhibition [18] [%] | inhibition [19] [%] | inhibition [20] [%]
COC(=O)c1ccc2c(c1)C(=Cc1cc(Br)c(O)c(Br)c1)C(=O)N2 | -1.69 | 9.11 | 7.75 | 3.09 | 3.01 | 25.5 | 70.2 | 0.88 | 8.96 | 2.4 | 6.54 | 3.26 | 8.43 | 2.35 | 12.1 | 6.42 | 12.3 | 5.83 | 25.2 | 30.8
Nc1nccc(-c2c(-c3ccc(F)cc3)nn3cc(C(F)(F)F)ccc23)n1 | -1.5 | 0.64 | 4.1 | 1.2 | 3.87 | 2.37 | -0.22 | -0.73 | 0.6 | -2.97 | -4.55 | 0.39 | 0.48 | 0.11 | 1.1 | 0.11 | 6.52 | -4.56 | 4.23 | 0.97
N#Cc1cccc(Nc2nccc(-c3cnn4ncccc34)n2)c1 | 53.2 | 8.87 | 39.3 | 3.66 | 18.6 | 11.9 | 52.3 | 2.35 | 11.7 | 15.4 | 65.7 | 24.3 | 75.3 | 28.2 | 87.5 | 5.32 | 24.4 | -4.17 | 35 | 11.3
CS(=O)(=O)Nc1cccc(-c2ccc3c(NC(=O)C4CC4)n[nH]c3c2)c1 | 0.89 | 2.55 | 3.97 | 1.52 | 7.04 | 2.45 | -6.75 | -0.85 | -2.06 | -1.92 | 2.02 | 0.05 | 0.23 | -0.22 | 5.08 | -1.12 | 2.67 | 0.85 | 5.01 | 2.68
COC(=O)Nc1nc2cc(Oc3ccc(NC(=O)Nc4cccc(Br)c4)cc3)ccc2[nH]1 | 0.53 | 4.37 | 3.43 | 31.3 | 54 | 3.04 | 8.8 | 0.29 | 0.1 | 28.4 | 55.6 | 19.7 | 32.5 | 20.9 | 38.8 | 2.73 | 4.17 | 0.49 | 8.12 | 0.95
CS(=O)(=O)CCNCc1nc(-c2ccc3ncnc(Nc4ccc(OCc5cccc(C(F)(F)F)c5)cc4)c3c2)cs1 | 2.72 | 4.74 | 5.07 | 5.84 | 6.51 | 0.85 | 2.82 | 0.72 | 3.3 | 0.13 | 5.08 | 2.33 | 12.1 | 1.39 | 7.81 | 6.88 | 5.83 | -3.62 | 2.16 | 3.8
Cc1ccc2c(-c3ccnc(Nc4ccc5c(c4)OCCO5)n3)c(-c3ccc(C(F)(F)F)cc3)nn2n1 | -4.13 | -0.12 | 3.34 | -0.68 | 6.26 | -0.74 | 2.22 | -0.07 | 0.6 | -1.98 | -4.22 | -1.22 | 0.09 | 3.63 | -0.97 | -1.11 | 2.6 | -0.28 | 4.26 | 3.93
Cc1ccc(O)cc1Nc1ccnc2ccc(S(C)(=O)=O)cc12 | -3.99 | 77.9 | 82.7 | 27.1 | 70.5 | 4.13 | 13.7 | 9.97 | 54.8 | 2.69 | 2.38 | 3.22 | 5.52 | 6.41 | 7.31 | 81 | 83.8 | -1.89 | 10 | 1.96
CN(C)c1cc2c(Nc3ccc4c(cnn4Cc4ccccc4)c3)ncnc2cn1 | 0.09 | 3.97 | 9.92 | 2.74 | 5.29 | 3.66 | 14.7 | 0.72 | 1.68 | 1.75 | 1.97 | 1.16 | 0.6 | 2.13 | 1.66 | 3.19 | 4.31 | -2.71 | 6.41 | -1.73
C[C@@H](Oc1cc(-n2cnc3ccc(OC[C@@H](O)CO)cc32)sc1C(N)=O)c1ccccc1Cl | 0.64 | -0.35 | -0.09 | 2.55 | 14.6 | -0.47 | 18.2 | -0.26 | 2.04 | 0.33 | 3.73 | 1.11 | 14.7 | 3.59 | 29.4 | 0.37 | 3.1 | 3.13 | 1.94 | -0.94
NS(=O)(=O)c1ccc(Nc2cc(-c3cccc(O)c3)n[nH]2)cc1 | -0.51 | 5.22 | 5.56 | 4.05 | 3.13 | 4.11 | 7.43 | 1.36 | 2.01 | 4.76 | 10.5 | 5.48 | 12.6 | 5.55 | 14.4 | 2.77 | 2.95 | -9.08 | 0.24 | 3.17
CCCN1CCCC(c2ccc(Nc3nc(Nc4cc(F)ccc4C(N)=O)c4cc[nH]c4n3)c(OC)c2)C1 (stereo not given) | 75.8 | 4.67 | 9.82 | 4 | 4.28 | 41.2 | 81 | 5.79 | 41.1 | 3.35 | 5.65 | 4.46 | 6.11 | 3.36 | 5.51 | 3.48 | 6.47 | -2.19 | 79.6 | 1.81
